Source: PubChem BioAssay (several laboratories)
CYP2C19 inh – inhibitors of human CYP2C19; 21% of 96,000 active; P33261; CYP2C19 Supersomes, luciferin-H EGE luminescence, 30 min; inhibition, % at 5 µM;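 active = CYP2C19 inhibition above a set limit at 5 µM in the primary screen, cut at about 50% in these data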;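 also: plate controls were negative control wells for no effect and 2.5 mM tranylcypromine positive control for full effect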
Target sequence (P33261 whole entry, looked up): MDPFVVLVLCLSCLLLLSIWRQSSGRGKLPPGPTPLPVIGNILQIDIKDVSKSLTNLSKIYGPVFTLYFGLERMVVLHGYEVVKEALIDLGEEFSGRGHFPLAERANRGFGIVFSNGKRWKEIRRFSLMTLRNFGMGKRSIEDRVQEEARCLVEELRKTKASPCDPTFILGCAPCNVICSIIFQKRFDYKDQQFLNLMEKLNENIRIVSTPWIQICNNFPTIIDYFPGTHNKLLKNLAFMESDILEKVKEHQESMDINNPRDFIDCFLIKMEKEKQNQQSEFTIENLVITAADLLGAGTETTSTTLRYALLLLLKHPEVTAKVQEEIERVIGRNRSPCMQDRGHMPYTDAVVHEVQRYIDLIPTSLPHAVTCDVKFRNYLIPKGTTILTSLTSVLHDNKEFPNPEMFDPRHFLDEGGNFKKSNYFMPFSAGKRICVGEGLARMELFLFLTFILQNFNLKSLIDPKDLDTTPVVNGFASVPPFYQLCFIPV
CYP2C19 act – activators of human cytochrome P450 2C19; P33261; recombinant CYP2C19, luciferin-H EGE luminescence; hits give high values; 0 = fully inhibited enzyme, 1 = untreated enzyme; activation factor at 5 µM; 96,000 tested, under 10 active;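 active = activation factor of at least 2 at 5 µM in the primary screen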;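 also: 0 = wells with 2.5 mM tranylcypromine and 1 = vehicle-only wells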
sEH activator – activators of human soluble epoxide hydrolase. P34913. purified human sEH enzymatic activity, activator screen. activation, % at 2 µM. 0.04% of 91,000 active. AID 717; in the data active = activation above about 37%
sEH inh – blocks human soluble epoxide hydrolase activity; recombinant human sEH enzymatic activity assay; inhibition, % at 2 µM; 0.34% of 91,000 active; AID 707; in the data active = inhibition above about 80%
CYP2C9 inh – human CYP2C9 inhibition | 20% of 96,000 active | inhibition, % at 5 µM | P11712 | CYP2C9 Supersomes, luciferin-H conversion, luminescence;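 active = blocking of liver enzyme CYP2C9 beyond about 50% at 5 µM, limit read from the data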
CYP2C9 activ – increases human cytochrome P450 2C9 activity | recombinant CYP2C9, luciferin-H conversion, luminescence; hits give high values; factor 1 = untreated enzyme, 0 = blocked | P11712 | activation factor at 5 µM | AID 1024 | 1.4% of 96,000 active;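 active = activation factor of 2 or more for CYP2C9 at a 5 µM dose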;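 also: 0 = sulfaphenazole-blocked wells and 1 = vehicle-only wells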
The depositor's hits bear a star; . = no result given. In the library only some 27% were active in any assay of this set; here they are far more common.

SMILES | CYP2C19 inh | CYP2C19 act | sEH activator | sEH inh | CYP2C9 inh | CYP2C9 activ
CCn1nc(-c2ccccc2)c2nc3ccccc3nc21 | 12.1 | 0.9 | -2.3 | -0.3 | 19.2 | 0.8
O=C(Nc1cccc(Cl)c1)c1ccc(-n2cncn2)c([N+](=O)[O-])c1 | 100.3* | 0 | -13.8 | 13.4 | 99.9* | 0
CC(=C/c1ccco1)/C=N/N1CCN(c2ccccc2)CC1 | 55.2* | 0.4 | -9.9 | 11.5 | 18.4 | 0.8
CCN(CC(=O)NCc1ccccn1)S(=O)(=O)c1ccc(Cl)cc1 | 40.3 | 0.6 | . | . | 5.4 | 0.9
Cc1[nH]n(-c2ccc([N+](=O)[O-])cc2)c(=O)c1N=Nc1nc2ccccc2s1 | . | . | 14.7 | -13.3 | . | .
CCOCCCNS(=O)(=O)c1cc(Br)cc2c1N(C(=O)C1CC1)CC2 | 18.2 | 0.8 | . | . | -131.4 | 2.3*
CN(C)CCCNCCCNC(=O)/C(=N\O)c1ccccn1 | . | . | 0.3 | -1.1 | . | .
CC1=CC2=NC(=O)CC(C)(C(=O)N(CC(=O)NC(C)(C)C)Cc3cccs3)N2C=C1 (configuration not stated) | 2.8 | 1 | -8.4 | 10.3 | -2.8 | 1
Cc1ccc(C)c(NC(=O)CSc2nnc(-c3ccccc3)n2N)c1 | 62.6* | 0.4 | -2.9 | 4.1 | 34.9 | 0.7
O=c1c2[nH]c3ccccc3c2ncn1CCN1CCCCC1 | 14.9 | 0.9 | -6.3 | 6.0 | -6.5 | 1.1
CCCC(=O)Nc1cccc(NC(=O)c2ccccc2Br)c1 | 18.0 | 0.8 | 0.5 | 2.3 | 7.9 | 0.9
O=C(Nc1ccc(F)cc1F)c1cc(-c2ccco2)on1 | -3.3 | 1 | -7.9 | 9.8 | -70.8 | 1.7
Cc1nc(CC(=O)c2c(C)cc(O)cc2O)cs1 | 34.7 | 0.7 | . | . | 41.5 | 0.6
N#Cc1c2c(c(NCCN3CCOCC3)n3c1nc1ccccc13)CCCC2 | 53.0* | 0.5 | 3.2 | -2.4 | 86.0* | 0.1
Cn1c(C(=O)N2CCCC(C(=O)O)C2)cc2sccc21 (configuration not stated) | 1.0 | 1 | 10.7 | -9.9 | 4.5 | 1
COc1cc(-c2nc3cnccn3c2Nc2ccc(C)cc2)ccc1O | 79.6* | 0.2 | -2.5 | 4.4 | 54.8* | 0.5
O=C(CCCOc1ccccc1)Nc1ccncc1 | 98.7* | 0 | . | . | 96.8* | 0
CC(C)NC(=O)C1CCCN(c2nnc(-n3cccc3)s2)C1 (configuration not stated) | 52.8* | 0.5 | -9.9 | 9.2 | 22.3 | 0.8
N#CC1=C2SCN(Cc3ccccc3)CN2C(=O)CC1c1ccc2c(c1)OCO2 (configuration not stated) | 53.7* | 0.5 | -5.3 | 0.0 | 58.8* | 0.4
CCOC(=O)CCCCC(=O)NC(CO)C(=O)NC (configuration not stated) | -15.8 | 1.2 | -8.6 | 9.9 | -20.5 | 1.2
CC(C)(C)NC(=O)CSc1nnc(-c2ccncc2)n1Cc1ccccc1 | 80.3* | 0.2 | -4.0 | 1.2 | 50.0* | 0.5
COCCn1c(SCC(=O)Nc2ccc3c(c2)OCCO3)nnc1-c1c[nH]c2ccccc12 | 32.0 | 0.7 | 2.5 | -0.8 | 58.4* | 0.4
Cc1ccc(C(=O)CSc2nc(C)cc(=O)[nH]2)cc1 | 12.0 | 0.9 | 3.7 | -1.9 | 32.0 | 0.7
O=C(Nc1ccc(Cn2nnc3ccccc32)cc1)c1ccco1 | -7.3 | 1.1 | -1.6 | 1.1 | 7.6 | 0.9
O=C(CSc1ccc2nnc(-c3ccccn3)n2n1)N1CCN(c2ccccc2)CC1 | 38.5 | 0.6 | 13.7 | -14.5 | -0.8 | 1
SMILES | CYP2C19 inh | CYP2C19 act | sEH activator | sEH inh | CYP2C9 inh | CYP2C9 activ
N#Cc1c(-c2ccco2)cc(-c2ccccn2)nc1N | 31.4 | 0.7 | -19.1 | 21.5 | 37.2 | 0.6
COc1cccc(N2C(=O)Nc3ccccc3C2(O)C(=O)NCc2ccc3c(c2)OCO3)c1 (configuration not stated) | 61.0* | 0.4 | . | . | 9.1 | 0.9
COc1ccc(NC(=O)CSc2nnc(Cc3cccs3)n2-c2ccc(C)cc2)cc1 | 72.7* | 0.3 | -16.1 | 13.1 | 51.2* | 0.5
COC(=O)c1cccc(NC(=O)C2C3CCC(C3)C2C(=O)O)c1 (configuration not stated) | 24.1 | 0.8 | 16.5 | -15.7 | 11.7 | 0.9
COc1ccc2c(c1OC)C(=O)OC2CC(=O)c1ccc(N(C)C)cc1 (configuration not stated) | 8.9 | 0.9 | . | . | -13.7 | 1.1
COc1ccc(C)cc1NC(=O)CSc1nnc(CC(=O)Nc2ccccc2C)n1C | 66.1* | 0.3 | 1.1 | -3.8 | -58.4 | 1.6
COc1cccc(-c2nnc(SCC(=O)NCc3ccc4c(c3)OCO4)n2Cc2ccco2)c1 | 32.2 | 0.7 | -7.3 | 9.5 | 71.7* | 0.3
O=C(CSc1nnnn1Cc1ccccc1)c1ccccc1 | 74.3* | 0.3 | 7.9 | -8.4 | 14.9 | 0.9
CCC(=O)N1CCc2cc(OC)c(OC)cc2C1COc1ccc(C(=O)OC)cc1 (configuration not stated) | 59.8* | 0.4 | 15.2 | -15.8 | 32.7 | 0.7
COc1ccc(C2C(C#N)=C(N)Oc3c2c(C)nn3-c2ccccc2)cc1Cn1nc(C)c([N+](=O)[O-])c1C (configuration not stated) | 30.9 | 0.7 | 7.6 | -7.7 | 85.0* | 0.2
CCOC(=O)Nc1ccc(S(=O)(=O)Nc2cc(C)nc(C)n2)cc1 | -9.8 | 1.1 | 3.3 | -4.6 | 16.1 | 0.8
O=C(NC1CCCCC1)N1CCN(C(=O)c2ccco2)CC1 | 8.2 | 0.9 | 2.6 | -4.5 | 5.3 | 0.9
CN(CC(CC(=O)Nc1nncs1)c1ccccc1)S(=O)(=O)c1ccccc1 (configuration not stated) | 89.8* | 0.1 | -11.8 | 10.9 | 54.1* | 0.5
Cc1nn(C(C)C(=O)NNC(=S)Nc2ccc(Cl)cc2)c(C)c1[N+](=O)[O-] (configuration not stated) | -0.1 | 1 | -1.1 | 2.9 | 64.3* | 0.4
C=CCNC(=O)c1onc(CSc2ccc(Cl)cc2)c1C(=O)O | 24.2 | 0.8 | 6.2 | -0.2 | 73.4* | 0.3
COC(=O)c1ccc(NC(=O)CSc2nncn2C)cc1 | -3.1 | 1 | 8.2 | -6.8 | 10.0 | 0.9
Cc1ccc(N2C(N)=C(C#N)C(c3cccnc3)C3=C2CC(C)(C)CC3=O)cc1 (configuration not stated) | 22.9 | 0.8 | 7.5 | -2.2 | 51.9* | 0.5
CC1CCN(C(=O)c2ccc(NC(=O)C3CCCO3)cc2)CC1 (configuration not stated) | -2.4 | 1 | . | . | 9.9 | 0.9
O=C(c1cccc(F)c1)N1CCN(C(=O)C2CC2)CC1 | 42.2 | 0.6 | 4.9 | -5.0 | 13.1 | 0.9
CCOn1c(-n2nc(C)cc2C)nc2ccccc2c1=O | 62.8* | 0.4 | 9.9 | -7.0 | 6.5 | 0.9
Cc1ccc(NC(=O)N2CCC(=O)N2)cc1 | -10.2 | 1.1 | -3.2 | 6.0 | -4.8 | 1
CCOC(=O)c1c(C)[nH]c(C(=O)CN2C(=O)NC(C)(c3ccc4ccccc4c3)C2=O)c1C (configuration not stated) | 33.6 | 0.7 | . | . | 62.3* | 0.4
CCn1c(SCC(=O)Nc2sc(C)c(C)c2C#N)nnc1C(C)C | 97.7* | 0 | 10.2 | -8.8 | 91.0* | 0.1
Cc1ccccc1NC(=O)CSc1nc(N)c(C#N)c(-c2cccs2)c1C#N | 61.5* | 0.4 | -27.1 | 30.7 | 52.6* | 0.5
CCCn1nnnc1SCC(=O)N(C(C)C)C(C)C | 72.5* | 0.3 | . | . | -1.1 | 1
COc1cccc(C2=NOC(C(=O)Nc3ccc(C(C)=O)cc3)C2)c1 (configuration not stated) | 15.9 | 0.8 | -2.6 | 5.3 | 22.3 | 0.8
COC(=O)/C=C/CSC1=N/C(=C/c2ccc(-n3cncn3)cc2)C(=O)N1 | 2.1 | 1 | 7.2 | -4.3 | 25.1 | 0.7
